Source: PubChem
ADAM17 inh = inhibits human ADAM17; recombinant ADAM17, EDANS/DABCYL FRET peptide cleavage; inhibition, % at 6.95 µM; hit rate 0.83% among 370,000; AID 720648;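 active = inhibition above the mean of compounds lying between control limits plus 3 SD, set per campaign, cut at about 8.5% in these data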
HGIII-sPLA2 inh = Inhibits HGIII-sPLA2 liposome hydrolysis, primary screen; Q9NZ20; QFRET BODIPY PC-A2 liposome hydrolysis, fluorescence; inhibition, % at 12.2 µM; hit rate 0.56% among 370,000; AID 743126;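 active = inhibition above mean plus 3 SD of compounds lying within the high and low control bounds, cut at about 19% in these data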
ADAM10 inh = ADAM10 inhibition, QFRET primary screen; recombinant ADAM10, EDANS/DABCYL FRET peptide cleavage, 3 h; O14672; inhibition, % at 7 µM; AID 720582; hit rate 0.62% among 370,000;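 active = inhibition above a per-campaign cutoff equal to the mean of compounds falling between control-based bounds plus 3 SD, cut at about 20% in these data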
NR3A LBD binder = modulates the human NR3A ligand-binding domain; NR3A LBD differential scanning fluorimetry, Tm shift; 0% = protein alone, 100% = glycine-bound protein; AID 1259313; Tm shift relative to glycine control, % at 25 µM; hit rate 2.5% among 340,000;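 active = melting temperature shift of at least 10% of the positive control shift, at one fixed dose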
FAS TE block = blocks the thioesterase domain of human fatty acid synthase; P49327; recombinant FAS-TE, OMFH fluorogenic substrate, fluorescence endpoint; inhibition, % at 15 µM; hit rate 0.67% among 360,000; AID 602261;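 active = compounds whose normalised, plate-corrected inhibition of enzyme fluorescence in the single-dose primary screen is 50% or more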
FAS-TE inh conf = confirmation of human fatty acid synthase thioesterase inhibitors | inhibition, % at 15 µM | AID 624325 | shares compounds with FAS TE block | hit rate 45% among 2,300 | recombinant FAS-TE, OMFH fluorogenic substrate, fluorescence;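 active = compounds inhibiting the enzyme by at least 50% at 15 µM in any one of the replicates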
Hits are given with their value; - = inactive; . = no result shown. Hits are enriched below; roughly 4.3% of the tested compounds scored in any of these assays.

SMILES	ADAM17 inh	HGIII-sPLA2 inh	ADAM10 inh	NR3A LBD binder	FAS TE block	FAS-TE inh conf
O=c1cc(N2CCN(c3ccnc4cc(Cl)ccc34)CC2)[nH]c(=O)n1C1CCCCC1	-	-	-	.	.	.
CC(C)(C)C(=O)O[C@@H]1CCC[C@@]2(C(=O)N(Cc3ccccc3)c3ccccc32)[C@H]1NC(=O)CCc1ccccc1	-	-	-	.	.	.
O=C1c2ccc(Cl)cc2S(=O)(=O)c2cccc(C(=O)N3CCN(c4ccc(Cl)cn4)CC3)c21	-	-	-	-	59	-
Cc1ccccc1C(=O)N(Cc1ccccn1)CC1CCCO1 (configuration not stated)	-	-	-	.	.	.
COC(=O)[C@H]1C[C@@]2(N3CCCCC3)c3ccccc3N[C@H]2N1S(=O)(=O)c1ccc([N+](=O)[O-])cc1	-	-	-	.	.	.
Cc1ccc(Cn2cc(S(=O)(=O)c3ccc(C(C)C)cc3)c(=O)c3cc4c(cc32)OCO4)cc1	-	-	-	-	-	.
COC(=O)C1CN(Cc2ccc(Cl)cc2)CCS(=O)(=O)N1Cc1cn(Cc2ccc(Cl)cc2)nn1 (configuration not stated)	-	-	-	.	.	.
CC(=O)O[C@@H]1C=C[C@@H](C#Cc2ccc(C(C)(C)C)cc2)O[C@@H]1COC(=O)NCc1ccccc1	-	-	-	.	.	.
O=[N+]([O-])c1ccc(Sc2nc3ccccc3o2)c([N+](=O)[O-])c1	-	-	-	-	50.3	49.5
COc1ccc([N+](=O)[O-])cc1NC(=O)C(C)OC(=O)CC1CCCC1 (configuration not stated)	-	-	-	-	79.0	60.6
Cc1cc(Cl)ccc1NC(=S)NCCCO	-	-	-	-	-	.
COc1cc(-n2c(C)nc3cc(C(=O)N4CCCC4)ccc32)cc(OC)c1OC	-	-	-	.	.	.
Cc1ccccc1Cn1cc(S(=O)(=O)c2ccc(C(C)C)cc2)c(=O)c2cc3c(cc21)OCO3	-	-	-	-	61.8	-
COc1cc(/C=N/NC(=O)C(Cc2c[nH]c3ccccc23)NC(=O)OCc2ccccc2)cc([N+](=O)[O-])c1O (configuration not stated)	9.1	-	41	-	75	75
Cc1nc2cc(-c3ccccc3)[nH]n2c(=O)c1C	-	-	-	-	-	.
CCN(CC)C(=O)C1=C(C)N(Cc2ccc(F)cc2)C(=O)C(CC(=O)NC(c2ccccc2)c2ccccc2)C1 (configuration not stated)	-	-	-	.	54.5	30.5
NC(=O)c1ccc(NC(=O)CSc2nnc(-c3ccccc3)n2-c2ccccc2)cc1	-	-	-	.	.	.
O=[N+]([O-])c1ccc2c(c1)CO[C@]21O[C@H](CCO)C[C@H](O)[C@H]1O	-	-	-	.	.	.
CN(C(=O)COC(=O)c1cc([N+](=O)[O-])ccc1N1CCOCC1)C1CCCCC1	-	-	-	.	89	93
O=c1c2ccccc2oc2cc(C#CC3(O)CCCCC3)ccc12	-	-	-	-	55	-
CCN1C(=O)[C@H]2[C@@H](c3ccc(-c4ccc(Cl)c(Cl)c4)cc3)N[C@@](Cc3ccccc3)(C(=O)OC)[C@H]2C1=O	-	-	-	-	89	-
Cc1ccc(NC(=O)COc2ccccc2C(=O)Nc2ccccc2)cc1Cl	-	-	-	-	-	.
CCN1C(=O)[C@H]2[C@@H](c3ccc(-c4ccc(OC)cc4)c(OC)c3)N3CCCC[C@@]3(C(=O)OC)[C@H]2C1=O	-	-	-	-	70	-
CCCCn1c(=NC(C)=O)c(C#N)cc2c(=O)n3cccc(C)c3nc21	-	-	-	-	50	-
O=C(COC(=O)c1cc([N+](=O)[O-])ccc1N1CCOCC1)NC1CCCCC1	-	-	-	-	92	91
SMILES	ADAM17 inh	HGIII-sPLA2 inh	ADAM10 inh	NR3A LBD binder	FAS TE block	FAS-TE inh conf
Cc1ccc(C(=O)N/N=C/c2c[nH]c3ccccc23)o1	-	-	-	-	-	.
O=C(Nc1cc([N+](=O)[O-])ccc1Cl)C(Sc1ccccc1)c1ccccc1 (configuration not stated)	-	-	-	-	73.2	67.3
O=S1(=O)N[C@@H](Cc2ccccc2)COc2cc(N3CCCCC3)ccc21	-	-	-	.	.	.
CCCNC(=O)CNC(=S)N(Cc1ccccc1F)C1CCCCC1	-	-	-	-	-	.
N#Cc1cc2nc(O)c(O)nc2cc1[N+](=O)[O-]	-	-	-	-	52	56
O=C(NCc1cccnc1)C(=O)c1c[nH]c2ccccc12	-	-	-	-	-	.
COc1ccc(NC(=O)CN(c2ccc([N+](=O)[O-])cc2)S(=O)(=O)c2ccccc2)c(OC)c1	-	-	-	-	69.5	68.3
COc1ccc([C@@H]2[C@@H]3C(=O)N(C(C)(C)C)C(=O)[C@@H]3[C@]3(CC(C)C)C(=O)N(c4ccc(C(F)(F)F)cc4)C(=O)N23)cc1	-	-	-	-	67.0	-
Cc1cc(C(=O)NN=Cc2ccccc2C(=O)O)n[nH]1	-	-	-	.	.	.
Cc1cccc(C(=O)N[C@@H]2CC[C@@]34CCCN3C(=O)CCC[C@H]4[C@H]2C)c1	-	-	-	.	.	.
CC(C)(C)OC(=O)NCc1ccc(NC(=O)c2nc[nH]c2C(=O)N[C@@H](Cc2ccccc2)C(=O)OCc2ccccc2)cc1	-	-	-	-	-	.
Cc1cc(=O)n2[nH]c(-c3ccc(C(C)(C)C)cc3)cc2n1	-	-	-	-	63	44
CCOC(=O)[C@H]1[C@H]2COc3ccccc3[C@@H]2N2C(=O)c3cc(Br)ccc3NC(=O)[C@@]12C	-	-	-	-	-	.
CCCCCCCOC(=O)c1nc(Cl)c(Cl)c(N)c1Cl	-	-	-	-	54.5	-
O=C(N/N=C/c1coc2ccc(Cl)cc2c1=O)c1ccc(O)cc1	-	-	-	-	65	37
COc1ccc(NC(=O)c2cc(-c3cc(Cl)ccc3C)n[nH]2)cc1OC	-	-	-	.	-	.
CCOc1ccc(-n2cc(C(=O)Nc3cccc(Cl)c3)c3cc(OC)c(OC)cc3c2=O)cc1	-	-	-	-	59.2	-
CCCC(=O)N(C1CC(C)C(C#N)(C#N)C1(C#N)C#N)N(C)C (configuration not stated)	-	-	-	-	62	68
C[C@H](CO)N1C[C@H](C)[C@@H](CN(C)S(=O)(=O)c2cccs2)Oc2ccc(NC(=O)Nc3ccc4c(c3)OCO4)cc2C1=O	-	-	-	-	-	.
COc1ccc(C2CC23N=C(c2ccccc2)OC3=O)cc1 (configuration not stated)	-	-	-	-	85	96
O=S1(=O)c2c(NCc3ccco3)cccc2Oc2ccccc2CN1Cc1cn(Cc2cccc(F)c2)nn1	-	-	-	.	.	.
CCCCCn1c(=NC(C)=O)c(C#N)cc2c(=O)n3ccccc3nc21	-	-	-	-	61	-
COc1cccc(-c2cc3nc(-c4ccco4)cc(N4CCN(C(C)=O)CC4)n3n2)c1	-	-	-	.	.	.
COc1ccc(-c2[nH]n(-c3ccc([N+](=O)[O-])cc3)c(=O)c2C=NCc2ccccc2)cc1	-	-	-	-	54	-
